Screening data as filed in PubChem.
HCV inhibitor: blocks hepatitis C virus. Huh7.5.1 HCVcc-Cre infection, luciferase reporter, 44 h. hit rate 3.4% among 340,000. Potency, µM (series often up to 41.8 µM), inactives show at the highest dose activity change, negative = inhibition, hits mostly inhibitors
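Antiviral activity was scored by luciferase reporter output from cells infected with HCVcc-Cre (~0.5 moi) in presence of compound, 44 h infection period, cells seeded 1,000/well 4 h prior.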
LASV entry inh: blocks Lassa virus binding to or entry into cells. Lassa virus pseudotype entry inhibition, cell reporter. hit rate 1.2% among 300,000. Potency, µM (series often up to 37.9 µM), inactives show at the top dose activity change, negative = inhibition, most hits filed as inhibitors; calls by dose curve; tested in HEK293 cells; further: nearly all actives have a fitted effect of over 50% in size
MARV entry inh: Marburg virus entry inhibition; Marburg virus pseudotyped entry inhibition, cell reporter; Potency, µM (top dose mostly 37.8 µM), for the others: at the top dose activity change, negative = inhibition, actives largely listed as inhibitors; hit rate 1.8% among 300,000; AID 540276; calls by dose curve; tested in HEK293 cells
RE007 growth inh: less growth of the S. pombe RE007 Vpr strain; S. pombe RE007 Vpr strain, BacTiter-Glo ATP luminescence, 24 h; Potency, µM (doses to about 92.2 µM), without a hit: at the top dose activity change, negative = less growth, hits mostly inhibitors; hit rate 0.21% among 360,000; active means well fitted falling curve with a large enough effect; inconclusive means small, poorly fitted or top-dose-only effect; inactive means no such curve, though single readings can be large or run the other way; further: nearly all actives have a fitted effect of over 50% in size
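Fission yeast RE007 carrying one integrated HIV-1 vpr copy, seeded at OD 0.01 in PMG+AL medium with 23 nL pinned compound. Grown 24 h at 30 degrees; viability read by BacTiter-Glo luminescence after 5 min.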
FMDV antiviral: foot and mouth disease virus antiviral activity | Potency, µM (doses to about 57.9 µM), for the others: at the top dose activity change, negative = inhibition, most hits filed as inhibitors | AID 1159524 | FMDV antiviral cell-based qHTS | hit rate 1.2% among 410,000; calls by dose curve; tested in HEK293T cells; further: read-out not given here; nearly all actives have a fitted effect of over 45% in size
Sm TGR inh: blocks Schistosoma mansoni thioredoxin glutathione reductase; Q962Y6; purified TGR, DTNB reduction, TNB absorbance 405 nm; Potency, µM (titrated, usually from 114 µM), for inactives: top-dose activity change, negative = inhibition, actives largely listed as inhibitors; hit rate 3% among 360,000; further: nearly all actives have a fitted effect of over 60% in size
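TGR 20 nM + NADPH 100 uM (dispensed conc.), cpd preinc 15 min RT; start with NADPH (500 uM addition) then DTNB (15 mM addition). Kinetic TNB absorbance, 405 nm filter. Four-parameter Hill fit across titration.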
Numbers without * were called inactive; ? = inconclusive; / = no result given; ! = repeats disagree; [ ] = dose if it differs, or a comment. Most compounds without a hit are left out; they make up all but 7.2% or so of the library. Unless noted, the call rests on the fitted dose curve; in most records, active means well fitted curve in the direction sought with a large enough effect; inconclusive means small, poorly fitted or top-dose-only effect, or another doubt; inactive means no such curve, though single readings can be large; an effect the other way counts as inactive or inconclusive. On the % scale 0 is the no-effect control and ±100 the full control effect; potency means the concentration at half of the fitted maximal effect.

SMILES | HCV inhibitor | LASV entry inh | MARV entry inh | RE007 growth inh | FMDV antiviral | Sm TGR inh
COC(=O)c1sccc1NC(=O)C1C2C=CC(O2)C1C(=O)O (configuration not stated) | 9% | 15% | 0% | 8% | -12% | -8%
Cc1csc(NC(=O)c2cc3c(s2)CCCC3)n1 | ? | / | / | / | -63% | 2%
COc1cccc(Nc2sc(C(=O)c3ccc(F)cc3)c(N)c2C(=O)NCc2ccc(C)cc2)c1 | / | ? | / | / | 14µM* | 1%
FC(F)(F)c1cc(-c2cccs2)nc(-n2cc(Br)cn2)n1 | 11µM* | 1% | 2% | -7% | ? | -5%
CCOc1cc(C2NC(=O)NC(O)(C(F)(F)F)C2C(=O)c2ccccc2)ccc1OC (configuration not stated) | 10% | -5% | 9% | 12% | 19% | -2%
Cc1cc2nnc(SCc3ccc(F)cc3)n2c2ccccc12 | / | -28%[46.1 µM] | 1%[46.1 µM] | / | 5% | -1%
CN(C)S(=O)(=O)c1ccc(/C(O)=C2/C(=O)C(=O)N(Cc3cccnc3)C2c2cccs2)cc1 (configuration not stated) | 24% | / | 1%[46.1 µM] | -3% | 6% | 25µM*
CC1COCC(C)N1C1=C(Cl)C(=O)c2ccccc2C1=O (configuration not stated) | 11µM* | ? | ? | 40µM* | 40µM* | /
Cc1cc(N2CCC(C)CC2)n2nc(C)c(-c3ccccc3)c2n1 | -19% | 9% | 8% | 3% | -24% | 0%
CC(C)CCn1c(SCC(=O)N2CC(=O)Nc3ccccc32)nc2scc(-c3cccs3)c2c1=O | ? | 24% | -17% | 4% | -13% | -24%
C[C@H](CCC(=O)NCC(=O)O)C1CC[C@H]2[C@H]3C(C[C@H](O)[C@]12C)[C@@]1(C)CC[C@@H](O)C[C@H]1C[C@H]3O (some centres not stated) | / | / | / | / | -4% | /
O=C(O)c1ccc(N/N=C/c2c(F)cccc2Cl)cc1 | -10% | / | / | -25% | 32µM* | -27%
Nn1c(Nc2ccccc2)nc2sc3c(c2c1=O)CCC3 | 13µM* | ? | ? | -7% | -25% | -3%
COc1ccc(-c2nn(C)c3sc(C(=O)N4CCN(c5cccc(C)c5C)CC4)cc23)cc1OC | / | 10%[46.1 µM] | 10%[46.1 µM] | / | 0% | 25µM*
COC(=O)c1cc(=O)n(Cc2ccc(OC)c(OC)c2)c(=Nc2ccc(F)cc2)s1 | 11µM* | / | -7% | 3% | 13µM* | -1%
Cc1cc(-c2ccco2)n2c(nc3ccccc32)c1C#N | ? | -2% | 0% | 22% | ? | 50µM*
CC1(C)CC(=O)c2cc(OCC(=O)NCCCN3CCN(c4ccc(F)cc4)CC3)ccc2O1 | 10µM* | ? | 23µM* | 13% | ? | -1%
CC(=O)Nc1ccc(N2CCCC(C)C2)c([N+](=O)[O-])c1 (configuration not stated) | 3.2µM* | 0% | 5% | -7% | -18% | 14%
C=C(C)CSc1nc(N)c(C#N)c(-c2ccc(C)cc2)c1C#N | ? | -9% | -15% | -4% | / | 35µM*
CCCCOC(=O)c1ccc(NC(=O)C2(c3cccs3)CCOCC2)cc1 | / | -22%[46.1 µM] | / | / | 0% | 10%
COc1ccc([C@]23Cc4ccccc4C(O2)c2c(c4ccc(OC)cc4oc2=O)O3)cc1 | / | / | -10%[14.2 µM] | / | / | ?
CCOc1cc(S(=O)(=O)n2ccnc2C(C)C)ccc1Cl | / | -17%[46.1 µM] | / | / | -23% | 4%
CCOc1ccc(CNC(=O)c2ccc(-c3nc(CSc4ccc(C)cc4)c(C)o3)cc2)cc1 | / | -4%[46.1 µM] | / | / | 14% | -7%
O=C(CF)N(O)c1ccc(C=Cc2ccccc2)cc1 | ? | 1.1µM* | 1µM* | -12% | 16% | /
